From PubChem BioAssay
Activity calls are given as the source filed them.

What was measured:
[1] = small molecules captured by biotinylated probe aFSTL3 – biochemical, small-molecule microarray, fluorescence 635/667, stem cell growth factor project, primary screen (AID 1064); details: higher = more signal;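 also: measures binding of the biotinylated anti-FSTL3 antibody to printed compounds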
[2] = binders from COS7 lysate, DM2A8 probe, primary screen, torsin A project, cell lysate, small-molecule microarray, fluorescence 635/667 (AID 1065); details: higher = more signal, COS7 lysate expressing mutant human TOR1A
[3] = small molecules captured by biotinylated probe aFGF2 – biochemical, small-molecule microarray, fluorescence 635/667, stem cell growth factor project, primary screen (AID 1067); details: higher = more signal;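 also: measures binding of biotinylated aFGF2 protein to printed compounds on slides; z-score merges feature fluorescence and signal-to-noise across triplicate slides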
[4] = small molecules captured by biotinylated probe aFGF10 – biochemical, small-molecule microarray, fluorescence 635/667, stem cell growth factor project, primary screen (AID 1071); details: higher = more signal;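 also: score merges 667 nm spot intensity and signal to noise from triplicate slides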
[5] = target: Neurogenic locus notch homolog protein 2 (Homo sapiens) (UniProt Q04721); test: small molecules binding Notch2 protein – biochemical, small-molecule microarray, 635 nm fluorescence, stem cell growth factors, primary screen (AID 1073); details: higher = more signal
[6] = target: Pro-neuregulin-1, membrane-bound isoform (Homo sapiens) (UniProt Q02297); test: small molecules binding neuregulin-1 protein – biochemical, small-molecule microarray, fluorescence 635/667, psychiatric disease protein project, primary screen (AID 1075); details: NRG1 binding, 635 nm fluorescence, higher = more signal;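 also: score combines 667 nm spot fluorescence with signal to noise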
[7] = tested on: Neuregulin-1 EGF-like domain; test: small molecules binding NRG1 EGF domain – biochemical, small-molecule microarray, 635 nm fluorescence, primary screen (AID 1081); details: higher = more signal;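 also: binding of the protein to compounds printed on small-molecule microarray slides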
[8] = FRG1 expression reporter modulators in myotubes – cell-based, C2C12 myotubes, firefly/Renilla luciferase, luminescence, FRG1 inhibition for FSHD, primary screen (AID 1084); details: FRG1 promoter luciferase, higher = more signal, called active from +8 up or from −8 down
[9] = small molecules captured by biotinylated probe aFST – biochemical, small-molecule microarray, fluorescence 635/667, stem cell growth factor project, primary screen (AID 1086); details: higher = more signal;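 also: score merges 667 nm fluorescence with signal-to-noise of each printed compound spot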
[10] = binders of probe aHhip on microarray, primary screen, stem cell growth factor project, biochemical, small-molecule microarray, fluorescence 635/667 (AID 1087); details: higher = more signal;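 also: score merges spot fluorescence at 667nm with spot signal to noise ratio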
[11] = tested on: PRMT1 (protein arginine N-methyltransferase 1); test: small molecules binding arginine methyltransferase PRMT1 – biochemical, small-molecule microarray, 635 nm fluorescence, primary screen (AID 1088); details: higher = more signal;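 also: binding of Prmt1 protein to compounds spotted on small-molecule microarray slides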
[12] = growth effects on S. cerevisiae YJM789 – YJM789 clinical isolate, OD600, 24 h, basal, primary screen (AID 1089); details: higher = more signal, called active from +8 up or from −8 down;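 also: growth of clinical yeast isolate S. cerevisiae YJM 789 seeded 1000 cells per well; test concentration not given here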
[13] = S. pombe growth modifiers, basal conditions – strain 972, OD600, 24 h, no modulator, primary screen (AID 1090);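 also: basal condition with compound alone and no growth modifier present; test concentration not given here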; details: S. pombe 972 growth, higher = more signal, called active from +8 up or from −8 down
[14] = budding yeast growth modifiers under rapamycin – strain BY4716, OD600, 96 h, primary screen (AID 1091); also: test concentration not given here; details: S. cerevisiae BY4716 + rapamycin, higher = more signal, called active from +8 up or from −8 down
[15] = target: Torsin-1A-interacting protein 2 (Homo sapiens) (UniProt Q8NFQ8); test: small molecules binding lysate-expressed LULL1 – cell lysate, human LULL1 lysate, 635/667 nm fluorescence, primary screen (AID 1092); details: small-molecule microarray, hLULL1 lysate binding, 635 nm fluorescence; higher = more signal;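 also: probe is lysate of COS7 cells overexpressing human LULL1; score merges per-feature 667 nm fluorescence with signal-to-noise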
[16] = optical density change of DRC41 E. coli – strain DRC41, OD650, 24 h, E. coli filamentation project, primary screen (AID 1093);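 also: MC1000 strain lacking acrAB efflux and sulA so SOS filamentation is blocked; test concentration not given here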; details: E. coli DRC41 growth, higher = more signal, called active from +8 up or from −8 down
[17] = probe aLefty2 binding to arrayed compounds – biochemical, biotinylated probe, 635/667 nm fluorescence, primary screen (AID 1094); details: small-molecule microarray, higher = more signal;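 also: score merges spot fluorescence near 667 nm with spot signal-to-noise ratio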
[18] = tested on: Noggin (protein binding on small-molecule microarray); test: small molecules binding Noggin protein – biochemical, 635/667 nm fluorescence, primary screen (AID 1095); details: 635 nm fluorescence, higher = more signal;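 also: score merges 667 nm feature fluorescence with signal to noise over triplicate slides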
[19] = target: Neurogenic locus notch homolog protein 3 (Homo sapiens) (UniProt Q9UM47); test: small molecules binding NOTCH3 protein – biochemical, 635/667 nm fluorescence, primary screen (AID 1096); details: small-molecule microarray, 635 nm fluorescence, higher = more signal
[20] = probe aEGFR binding to arrayed compounds – biochemical, biotinylated probe, 635/667 nm fluorescence, primary screen (AID 1097); details: small-molecule microarray, higher = more signal;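 also: probe is a biotinylated anti-EGFR antibody binding compounds printed on slides; score combines fluorescence near 667 nm and signal to noise of each spot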

Sequence of Neurogenic locus notch homolog protein 3 (Homo sapiens) (Q9UM47 whole entry, looked up): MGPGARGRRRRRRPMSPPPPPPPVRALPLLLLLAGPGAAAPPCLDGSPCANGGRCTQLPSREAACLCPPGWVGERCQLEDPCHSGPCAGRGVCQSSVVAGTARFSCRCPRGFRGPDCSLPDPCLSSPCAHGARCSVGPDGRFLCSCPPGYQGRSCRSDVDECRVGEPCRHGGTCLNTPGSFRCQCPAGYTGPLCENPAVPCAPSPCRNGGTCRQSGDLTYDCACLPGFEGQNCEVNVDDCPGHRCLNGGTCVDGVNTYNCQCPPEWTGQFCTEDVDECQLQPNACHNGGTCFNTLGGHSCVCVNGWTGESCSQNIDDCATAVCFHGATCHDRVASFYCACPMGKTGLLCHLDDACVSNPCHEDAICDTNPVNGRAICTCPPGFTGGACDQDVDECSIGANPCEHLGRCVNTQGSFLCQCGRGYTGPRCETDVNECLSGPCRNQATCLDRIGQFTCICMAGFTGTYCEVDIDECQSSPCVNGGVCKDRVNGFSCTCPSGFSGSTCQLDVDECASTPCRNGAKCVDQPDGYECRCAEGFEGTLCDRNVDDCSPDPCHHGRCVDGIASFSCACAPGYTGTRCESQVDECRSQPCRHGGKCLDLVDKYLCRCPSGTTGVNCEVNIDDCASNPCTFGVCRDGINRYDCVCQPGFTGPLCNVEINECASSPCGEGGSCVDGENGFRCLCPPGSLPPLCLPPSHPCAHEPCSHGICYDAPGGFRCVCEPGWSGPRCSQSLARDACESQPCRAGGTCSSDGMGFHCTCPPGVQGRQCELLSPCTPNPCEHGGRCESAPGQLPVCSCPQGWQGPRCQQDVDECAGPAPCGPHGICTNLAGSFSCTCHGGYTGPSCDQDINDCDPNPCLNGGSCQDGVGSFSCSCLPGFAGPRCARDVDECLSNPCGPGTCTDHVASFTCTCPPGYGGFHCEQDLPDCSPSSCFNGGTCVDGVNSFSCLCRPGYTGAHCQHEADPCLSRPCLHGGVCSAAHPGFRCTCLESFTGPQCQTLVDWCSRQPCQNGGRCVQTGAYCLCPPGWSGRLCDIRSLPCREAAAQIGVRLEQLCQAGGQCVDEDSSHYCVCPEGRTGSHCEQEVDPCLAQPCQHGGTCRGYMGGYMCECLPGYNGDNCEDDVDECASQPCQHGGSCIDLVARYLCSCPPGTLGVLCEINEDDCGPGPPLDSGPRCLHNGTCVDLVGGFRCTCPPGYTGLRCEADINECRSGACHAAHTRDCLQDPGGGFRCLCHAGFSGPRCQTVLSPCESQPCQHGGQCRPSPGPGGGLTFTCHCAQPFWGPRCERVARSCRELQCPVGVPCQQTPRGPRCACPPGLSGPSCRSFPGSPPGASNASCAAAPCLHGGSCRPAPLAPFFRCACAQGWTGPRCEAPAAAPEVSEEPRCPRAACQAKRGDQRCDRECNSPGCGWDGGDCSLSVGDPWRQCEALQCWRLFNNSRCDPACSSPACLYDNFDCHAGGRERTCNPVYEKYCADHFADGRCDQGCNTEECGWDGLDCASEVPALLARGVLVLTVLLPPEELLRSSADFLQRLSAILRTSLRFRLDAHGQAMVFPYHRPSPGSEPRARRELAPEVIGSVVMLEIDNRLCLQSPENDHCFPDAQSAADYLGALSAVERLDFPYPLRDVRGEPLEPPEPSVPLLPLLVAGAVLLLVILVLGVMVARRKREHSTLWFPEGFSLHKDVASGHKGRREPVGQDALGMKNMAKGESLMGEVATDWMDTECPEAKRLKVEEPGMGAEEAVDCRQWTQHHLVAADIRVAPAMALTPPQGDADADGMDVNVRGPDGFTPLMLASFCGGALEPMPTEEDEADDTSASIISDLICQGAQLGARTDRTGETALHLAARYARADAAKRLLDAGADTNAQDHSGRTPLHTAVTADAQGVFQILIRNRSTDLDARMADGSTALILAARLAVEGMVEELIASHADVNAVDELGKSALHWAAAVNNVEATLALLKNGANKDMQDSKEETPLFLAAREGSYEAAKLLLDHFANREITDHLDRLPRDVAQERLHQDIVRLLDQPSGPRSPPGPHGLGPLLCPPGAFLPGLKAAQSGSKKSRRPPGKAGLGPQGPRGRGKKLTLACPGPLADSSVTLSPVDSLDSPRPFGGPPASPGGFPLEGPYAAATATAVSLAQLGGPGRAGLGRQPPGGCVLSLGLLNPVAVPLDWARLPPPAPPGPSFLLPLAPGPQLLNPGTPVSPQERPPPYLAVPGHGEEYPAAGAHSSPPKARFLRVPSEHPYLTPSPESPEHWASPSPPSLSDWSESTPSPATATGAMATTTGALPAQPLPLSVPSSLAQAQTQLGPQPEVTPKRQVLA
Sequence of Neurogenic locus notch homolog protein 2 (Homo sapiens) (Q04721 whole entry, looked up, canonical isoform): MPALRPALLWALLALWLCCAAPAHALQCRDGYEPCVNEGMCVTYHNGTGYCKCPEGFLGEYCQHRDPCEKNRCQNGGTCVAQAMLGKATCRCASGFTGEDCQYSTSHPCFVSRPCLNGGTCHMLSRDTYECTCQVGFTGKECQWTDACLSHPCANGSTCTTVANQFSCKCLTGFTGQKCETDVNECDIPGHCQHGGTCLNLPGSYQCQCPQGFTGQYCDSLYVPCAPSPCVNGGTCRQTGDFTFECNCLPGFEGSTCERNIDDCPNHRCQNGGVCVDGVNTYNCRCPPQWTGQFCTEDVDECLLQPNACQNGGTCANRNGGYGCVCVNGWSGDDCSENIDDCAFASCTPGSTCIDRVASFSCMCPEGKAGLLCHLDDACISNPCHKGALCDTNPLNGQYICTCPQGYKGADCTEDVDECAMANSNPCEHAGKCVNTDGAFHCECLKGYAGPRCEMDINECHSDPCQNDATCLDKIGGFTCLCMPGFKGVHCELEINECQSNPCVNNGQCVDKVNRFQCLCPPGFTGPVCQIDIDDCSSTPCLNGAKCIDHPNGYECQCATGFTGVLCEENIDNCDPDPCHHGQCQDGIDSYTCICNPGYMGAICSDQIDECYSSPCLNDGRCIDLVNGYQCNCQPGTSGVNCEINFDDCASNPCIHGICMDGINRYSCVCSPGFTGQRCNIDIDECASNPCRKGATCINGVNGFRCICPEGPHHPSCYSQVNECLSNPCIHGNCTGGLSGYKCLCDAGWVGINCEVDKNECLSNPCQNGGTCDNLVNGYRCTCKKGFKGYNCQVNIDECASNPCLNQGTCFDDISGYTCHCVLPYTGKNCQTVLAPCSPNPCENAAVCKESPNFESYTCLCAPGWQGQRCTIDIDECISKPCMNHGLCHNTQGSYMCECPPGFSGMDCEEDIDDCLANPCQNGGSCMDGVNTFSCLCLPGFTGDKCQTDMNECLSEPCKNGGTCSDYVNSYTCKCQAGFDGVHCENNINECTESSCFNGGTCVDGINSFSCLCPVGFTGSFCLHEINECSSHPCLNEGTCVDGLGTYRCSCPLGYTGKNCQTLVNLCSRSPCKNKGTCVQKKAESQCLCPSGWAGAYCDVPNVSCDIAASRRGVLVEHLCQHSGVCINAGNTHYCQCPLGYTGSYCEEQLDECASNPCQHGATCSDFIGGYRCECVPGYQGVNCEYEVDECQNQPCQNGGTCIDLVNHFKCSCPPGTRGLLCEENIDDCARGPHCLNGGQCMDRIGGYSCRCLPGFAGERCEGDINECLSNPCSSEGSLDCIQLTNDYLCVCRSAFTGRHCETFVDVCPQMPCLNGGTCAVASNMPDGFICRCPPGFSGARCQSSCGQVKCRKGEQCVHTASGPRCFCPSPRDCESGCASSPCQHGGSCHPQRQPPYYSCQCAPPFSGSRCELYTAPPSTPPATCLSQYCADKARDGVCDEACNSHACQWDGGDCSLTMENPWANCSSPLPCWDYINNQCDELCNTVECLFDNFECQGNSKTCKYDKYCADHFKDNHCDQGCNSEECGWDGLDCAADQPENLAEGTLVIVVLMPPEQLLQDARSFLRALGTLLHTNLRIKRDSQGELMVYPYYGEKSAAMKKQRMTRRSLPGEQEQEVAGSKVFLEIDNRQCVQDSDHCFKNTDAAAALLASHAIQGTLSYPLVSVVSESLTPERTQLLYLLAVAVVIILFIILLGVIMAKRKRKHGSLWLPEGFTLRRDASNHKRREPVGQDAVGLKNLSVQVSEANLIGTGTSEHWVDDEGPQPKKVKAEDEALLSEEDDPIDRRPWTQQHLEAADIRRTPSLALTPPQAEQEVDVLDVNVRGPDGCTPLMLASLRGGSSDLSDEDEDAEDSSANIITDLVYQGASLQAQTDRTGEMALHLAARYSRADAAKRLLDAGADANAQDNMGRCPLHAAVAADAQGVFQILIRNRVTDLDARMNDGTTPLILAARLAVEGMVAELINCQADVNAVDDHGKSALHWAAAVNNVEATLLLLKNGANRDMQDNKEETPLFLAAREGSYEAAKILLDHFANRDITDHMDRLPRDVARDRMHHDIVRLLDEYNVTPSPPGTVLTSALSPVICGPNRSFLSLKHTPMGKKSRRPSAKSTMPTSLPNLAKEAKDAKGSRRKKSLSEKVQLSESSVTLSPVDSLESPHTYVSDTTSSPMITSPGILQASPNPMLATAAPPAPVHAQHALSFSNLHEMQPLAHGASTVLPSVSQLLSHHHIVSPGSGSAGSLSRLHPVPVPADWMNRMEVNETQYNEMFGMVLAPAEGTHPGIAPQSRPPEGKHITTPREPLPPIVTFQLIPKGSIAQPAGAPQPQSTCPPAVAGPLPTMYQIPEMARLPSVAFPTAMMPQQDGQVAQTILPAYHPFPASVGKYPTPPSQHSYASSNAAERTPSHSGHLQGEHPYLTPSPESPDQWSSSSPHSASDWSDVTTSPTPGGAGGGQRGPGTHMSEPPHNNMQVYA

Row | SMILES | composite z-score [1] | composite z-score [2] | composite z-score [3] | composite z-score [4] | composite z-score [5] | composite z-score [6] | composite z-score [7] | z-score [8] | composite z-score [9] | composite z-score [10] | composite z-score [11] | z-score [12] | z-score [13] | z-score [14] | composite z-score [15] | z-score [16] | composite z-score [17] | composite z-score [18] | composite z-score [19] | composite z-score [20]
1 | C=CC[C@@]1(C(N)=O)N=C(c2ccc(OCCCO)cc2)O[C@@H]1c1ccccc1CN=[N+]=[N-] | 0.626 | -0.41 | -0.0193 | 0.291 | 0.77 | 2.17 | 1.41 | 2.94 (inactive) | 1.19 | 0.0053 | 0.867 | -0.884 (inactive) | -0.398 (inactive) | -0.512 (inactive) | 3.77 | 0.0086 (inactive) | 0.444 | 0.174 | 0.638 | 0.0651
2 | CCN(CC)c1ccc(N2CC=CC34O[C@@H]5/C=C\CCC(C)OC(=O)C5[C@H]3C(=O)N(C(CO)C(C)C)[C@@H]4C2=O)cc1 (stereo not given in full) | 0.165 | -0.892 | -0.0316 | -0.551 | -0.455 | 0.12 | 1.49 | 0.225 (inactive) | -0.344 | 1.01 | 0.746 | -1.28 (inactive) | -0.892 (inactive) | -0.924 (inactive) | 3.28 | 0.41 (inactive) | -0.17 | -0.995 | -0.0778 | -0.13
3 | CN1C(=O)C2C=CC(C(O)c3ccc(I)cc3)N(N3CCCCC3)C2C1=O (stereo not given) | 0.151 | 0.235 | 0.0671 | 1.09 | 1.71 | 1.73 | 1.27 | 1.14 (inactive) | 1.4 | -0.0346 | 1.55 | 0.276 (inactive) | -1.13 (inactive) | -0.0412 (inactive) | 3.36 | -1.74 (inactive) | 0.583 | 0.282 | 1.04 | 0.0747
